Bioassay records as filed in PubChem BioAssay.
Many of the other results were omitted from the sample, so hits are more common in it than they were.
IL1B secr inh = inflammasome signaling inhibition, IL-1 beta readout. activity change, % at 57.5 µM. THP-1 LPS/ATP IL-1B secretion, AlphaLISA, 16 h; hits give low values. actives 4.7% (n = 360,000); in the data active means activity change below about -50%; inconclusive means mostly about -30% to -49%
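THP-1 cells pretreated 1 hr with compounds (up to 57.5 uM final), then stimulated with LPS (250 ng/mL final) plus ATP (1.25 mM final); secreted IL-1B measured by AlphaLISA after 16 hr, decreased signal indicating inhibition.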
TDP1 cell noCPT = qHTS for Inhibitors of human tyrosyl-DNA phosphodiesterase 1 (TDP1): qHTS in cells in absence of CPT | Potency, µM (highest dose often 46.2 µM), without a hit: at the highest dose activity change, negative = growth inhibition, most hits filed as inhibitors | AID 686978, 2013 | actives 15% (n = 420,000) | DT40 Tdp1-/- hTDP1 cells, no CPT, ATP luminescence, 48 h; further: potency means the concentration at half of the fitted maximal effect; nearly all actives have a fitted effect of over 55% in size
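DT40 Tdp1-/-;hTDP1 cells, no CPT (DMSO vehicle only), 400 cells/well; compounds pin-transferred; ≥48 hr, 37 °C; CellTiter-Glo 30 min RT dark, luminescence read.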
12-LOX inh = ALOX12 (human) lipoxygenase inhibition. P18054. purified 12hLO, xylenol orange hydroperoxide absorbance. Potency, µM (titrated, usually from 108 µM), without a hit: top-dose activity change, negative = inhibition, hits mostly inhibitors. actives 1.1% (n = 580,000). AID 1671190; further: potency means the concentration at half of the fitted maximal effect
Target sequence (P18054 whole entry, looked up): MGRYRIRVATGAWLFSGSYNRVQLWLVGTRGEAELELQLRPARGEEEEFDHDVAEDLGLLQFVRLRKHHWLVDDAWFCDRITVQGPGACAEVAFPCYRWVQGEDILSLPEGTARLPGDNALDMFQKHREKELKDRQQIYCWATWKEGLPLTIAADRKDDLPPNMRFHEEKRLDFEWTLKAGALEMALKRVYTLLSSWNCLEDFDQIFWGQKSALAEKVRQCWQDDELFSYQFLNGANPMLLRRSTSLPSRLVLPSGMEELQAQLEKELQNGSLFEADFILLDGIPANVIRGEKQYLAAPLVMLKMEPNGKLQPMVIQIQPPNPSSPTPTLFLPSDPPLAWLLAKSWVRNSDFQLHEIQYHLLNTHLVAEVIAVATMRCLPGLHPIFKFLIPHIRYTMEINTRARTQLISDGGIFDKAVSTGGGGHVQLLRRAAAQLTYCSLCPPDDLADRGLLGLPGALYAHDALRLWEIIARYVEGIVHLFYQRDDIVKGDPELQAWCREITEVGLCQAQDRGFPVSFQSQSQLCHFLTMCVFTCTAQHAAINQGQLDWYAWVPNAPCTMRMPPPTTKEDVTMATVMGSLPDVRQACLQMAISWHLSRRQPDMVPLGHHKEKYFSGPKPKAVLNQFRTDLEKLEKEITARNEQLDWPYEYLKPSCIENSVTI
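Purified human 12hLO at 150 nM in 25 mM Hepes, 0.01% Triton X-100, pH 7.0, preincubated 15 min at room temperature with compound. Reaction started with 40 uM arachidonic acid, 30 min at room temperature. Hydroperoxide measured by Fe-xylenol orange, 573/405 nm absorbance ratio.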
HT1080 IDH1KD tx = kills HT-1080 cells with IDH1 knockdown; Potency, µM (highest dose often 46.1 µM), for inactives: at the top dose activity, negative = toxicity, hits mostly cytotoxic; AID 686971; HT-1080 IDH1 knockdown viability, ATP luminescence, 48 h; actives 2% (n = 360,000);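 further: potency means the concentration at half of the fitted maximal effect; 0% = DMSO wells and -100% = cell-free medium wells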
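Knockdown cells (IDH1KD HT-1080) received compounds 2 h after plating at 750 cells/well and were kept 48 h at 37 °C in 5% FBS RPMI. A CellTiter-Glo luminescence read gave % activity for curve fitting.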
HT1080-NT tox = kills 2HG-producing HT-1080-NT fibrosarcoma cells; actives 1.6% (n = 360,000); HT-1080-NT fibrosarcoma viability, CellTiter-Glo ATP luminescence, 48 h; Potency, µM (highest dose often 46.1 µM), for the others: at the highest dose activity, negative = less viability, actives largely listed as cytotoxic;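 further: NT is the 2HG producing partner of a matched IDH1 knockdown line; potency means the concentration at half of the fitted maximal effect; 0% = DMSO-treated cells and -100% = media-only wells without cells; nearly all actives have a fitted effect of over 55% in size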
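HT-1080-NT; 750 cells/well; 5% FBS RPMI; 48 h compound, 37 degrees C; CellTiter-Glo luminescence; curve fitting and curve-class assignment.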
DT40 TDP1 CPT = DT40-hTDP1 cell growth loss with CPT. actives 12% (n = 420,000). chicken DT40 Tdp1-/-;hTDP1 cells + 20 nM CPT, ATP luminescence, 48 h. Potency, µM (series often up to 46.2 µM), for the others: top-dose activity change, negative = growth inhibition, hits mostly inhibitors; further: potency means the concentration at half of the fitted maximal effect; nearly all actives have a fitted effect of over 55% in size
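Chicken DT40 Tdp1-/- cells stably complemented with human TDP1 were seeded at 400 cells/well in medium containing 20 nM camptothecin, exposed to pin-transferred compounds, and grown at 37 °C for at least 48 hr. Viability was read as ATP luminescence.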
Active calls of the source: *. Unless noted, the call rests on the fitted dose curve; in most records, active means well fitted curve in the direction sought with a large enough effect; inconclusive means small, poorly fitted or top-dose-only effect, or another doubt; inactive means no such curve, though single readings can be large; an effect the other way counts as inactive or inconclusive. Unless noted, on the % scale 0 is the no-effect control and ±100 the full control effect.

How did COC(=O)[C@]12C[C@H](CC(=O)N3CCOCC3)C(=O)N(Cc3cccc4ccccc34)C1=C[C@H](C(C)C)O[C@@H]2C1CC1 do in these assays?
12-LOX inh: 27%

How did CN(C)/C=C/C(=C\C(=O)C(F)(F)F)Nc1ccc(C(F)(F)F)cc1 do in these assays?
IL1B secr inh: 13; TDP1 cell noCPT: 18µM*; 12-LOX inh: -20%; HT1080 IDH1KD tx: -3%; HT1080-NT tox: -1%; DT40 TDP1 CPT: inconclusive

How did Cc1ccc(CSC2=NS(=O)(=O)c3ccccc32)cc1 do in these assays?
TDP1 cell noCPT: 11µM*; DT40 TDP1 CPT: 8.9µM*

What do the screens show for `COCCCNC(=O)c1ccc(Cn2c(SCc3ccc(F)cc3)nc3cccnc32)cc1`?
TDP1 cell noCPT: 15µM*; 12-LOX inh: -14%; DT40 TDP1 CPT: inconclusive

What do the screens show for `Cc1ccc(-c2nn3c(-c4ccco4)nnc3c3ccccc23)cc1S(=O)(=O)NCC1CCCO1` (stereo not given)?
IL1B secr inh: -26; TDP1 cell noCPT: 5.8µM*; 12-LOX inh: -11%; HT1080 IDH1KD tx: 1%; HT1080-NT tox: 2%; DT40 TDP1 CPT: inconclusive

Results for COc1ccc(C2C(C(C)=O)=C(O)C(=O)N2c2ccc(C)cc2)cc1 (stereo not given) ?
IL1B secr inh: 0; TDP1 cell noCPT: 3%; 12-LOX inh: inconclusive; HT1080 IDH1KD tx: 3%; HT1080-NT tox: -2%; DT40 TDP1 CPT: -12%

What do the screens show for `Cc1cc(C)c(O)c(CN(C)Cc2cc(Cl)cc(Cl)c2O)c1`?
IL1B secr inh: -90*; TDP1 cell noCPT: 16µM*; 12-LOX inh: 40µM*; HT1080 IDH1KD tx: inconclusive; HT1080-NT tox: inconclusive; DT40 TDP1 CPT: inconclusive

What do the screens show for `O=S(=O)(NCCc1nnc2ccc(SCc3c(F)cccc3Cl)nn12)c1ccccc1`?
TDP1 cell noCPT: 23µM*; 12-LOX inh: -3%; DT40 TDP1 CPT: inconclusive

What do the screens show for `Cc1ccc(NS(=O)(=O)c2ccc(-n3cccn3)cc2)c(Cl)c1`?
IL1B secr inh: 26; TDP1 cell noCPT: inconclusive; 12-LOX inh: -2%; HT1080 IDH1KD tx: 4%; HT1080-NT tox: 6%; DT40 TDP1 CPT: inconclusive

What do the screens show for `Cc1ccc(-c2c[n+](CC(=O)Nc3c(C)cccc3C)c3n2CCC3)cc1`?
IL1B secr inh: -64*; TDP1 cell noCPT: inconclusive; 12-LOX inh: 80%; HT1080 IDH1KD tx: -7%; HT1080-NT tox: -6%; DT40 TDP1 CPT: inconclusive

Results for Clc1cccc2sc(-c3nnc(-c4ccccc4)o3)c(Cl)c12 ?
IL1B secr inh: 41; TDP1 cell noCPT: inconclusive; 12-LOX inh: -7%; HT1080 IDH1KD tx: 10%; HT1080-NT tox: 5%; DT40 TDP1 CPT: -7%

How did CCN1c2ccccc2-c2nc3ccccc3n2C1c1cccs1 (stereo not given) do in these assays?
IL1B secr inh: 21; TDP1 cell noCPT: 13µM*; 12-LOX inh: 1%; HT1080 IDH1KD tx: -1%; HT1080-NT tox: -16%; DT40 TDP1 CPT: 23µM*

What do the screens show for `CC1CCN(CCc2nc3cc(NC(=O)COc4ccc([N+](=O)[O-])cc4)ccc3n2C)CC1`?
IL1B secr inh: -101*; TDP1 cell noCPT: inconclusive; 12-LOX inh: 14%; HT1080 IDH1KD tx: inconclusive; HT1080-NT tox: -7%; DT40 TDP1 CPT: 16µM*

Results for COc1ccc(-c2nc3scc(CCNC(=O)Cc4ccc(F)cc4)n3n2)cc1 ?
TDP1 cell noCPT: 26µM*; 12-LOX inh: 3%; DT40 TDP1 CPT: inconclusive

Results for COc1ccc(-c2nc(SCC(=O)Nc3ccc4c(c3)OCO4)c(-c3ccc(OC)cc3)[nH]2)cc1 ?
TDP1 cell noCPT: -27%; 12-LOX inh: -2%; DT40 TDP1 CPT: -19%

How did Cc1ccc(CCNC(=O)c2cnc3c(-c4ccc(F)cc4)c(C)nn3c2C)cc1 do in these assays?
TDP1 cell noCPT: -2%; 12-LOX inh: -16%; DT40 TDP1 CPT: -6%
